PubChem BioAssay
Activity calls are given as the source filed them.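 How the source made its calls, unless noted: active means visually confirmed hit in the image check and inhibition above 20%; inconclusive means visually confirmed hit but inhibition not above 20%; inactive means no visual hit in the image check.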

tested on: not listed separately; assay: endothelial E-selectin expression blockers – imaging, HUVEC, immunofluorescence, MLSMR starter and 10KST1 sets, primary screen (AID 487); conditions: HUVEC TNFalpha-induced E-selectin immunofluorescence imaging, at 2 µM; inhibition: stronger effect = higher value; nuclei count: measured here: cell number, toxicity;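 on inhibition: signal is fraction of cell area covered by stained E-selectin grains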;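 on nuclei count: 100% = median nuclei count of all wells on the same plate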

Structure (SMILES) | nuclei count | inhibition
Cc1cc(C)nc(SCc2nnc(SCC(=O)Nc3ncc(C)s3)n2Cc2ccco2)n1 | 103% | -23.5% (inactive)
COc1cccc(C2C(C(=O)c3cccs3)=C(O)C(=O)N2CCCn2ccnc2)c1OC (stereo not given) | 106% | -168% (inactive)
COc1cc(C(=O)N(C)c2nnc(-c3cccnc3)s2)cc(OC)c1OC | 103% | 3.6% (inactive)
CC(=O)Nc1nnc(SCC(=O)NCC2CCCO2)s1 (stereo not given) | 110% | -123% (inactive)
O=C(CSc1nc2cc(S(=O)(=O)N3CCOCC3)ccc2o1)NC1CCCc2ccccc21 (stereo not given) | 86.1% | 36.5% (inactive)
O=C(NCCN1CCOCC1)c1ccc(CS(=O)(=O)Cc2ccccc2F)o1 | 108% | -69.5% (inactive)
CCOC(=O)c1c(C)oc2ccc(NS(=O)(=O)c3ccc4c5c(cccc35)C(=O)N4)cc12 | 114% | -185% (inactive)
COC(=O)CCn1nnc(-c2ccc(C)cc2)n1 | 108% | -24.9% (inactive)
O=C(Nc1ccc(NC(=O)C2CC2)cn1)c1ccccc1Cl | 113% | -79% (inactive)
COc1ccc(NC(=O)CC2CCCCC2)cc1OC | 99.7% | -69.1% (inactive)
CC1(C)CC2CC(C)(CN2S(=O)(=O)c2ccc(N)cc2)C1 (stereo not given) | 60.2% | 65.6% (inactive)
COc1cc(C(=O)NCC(=O)OCC(=O)c2ccc[nH]2)cc(OC)c1OC | 107% | -64.2% (inactive)
C=CCSc1nnc(-c2ccc(Cl)cc2Cl)o1 | 88.4% | 14.7% (inactive)
COc1cc(CC(=O)Oc2ccc3c(c2)OCO3)cc(OC)c1OC | 101% | -79.4% (inactive)
C(=N\n1cnnc1)/c1cccc(OCCOc2ccccc2)c1 | 108% | -33.2% (inactive)
CCN(CC)C(c1ccc(C)cc1)c1nnnn1C1CCCCC1 (stereo not given) | 88.2% | 60% (inactive)
CCOC(=O)Nc1ccc2c(c1)N(C(=O)CCN1CCOCC1)c1ccccc1S2 | 104% | 3% (inactive)
Cc1cc(=O)c2n(Cc3ccccc3Cl)nc[n+]2[nH]1 | 120% | -111% (inactive)
CC12CN3CCN(CC(C3)C1(O)CN1CCCCC1)C2 (stereo not given) | 121% | -66.3% (inactive)
Cc1cc(C)n(C(C)n2nc(C)cc2C)n1 | 68% | -37% (inactive)

Structure (SMILES) | nuclei count | inhibition
COC(=O)CSc1nnc(CSc2nc(C)cc(C)n2)n1Cc1ccco1 | 135% | -50.8% (inactive)
Cc1cc(NC(=O)CSc2nc(C3CCCCC3)nc3ccccc23)no1 | 106% | -10.7% (inactive)
Cc1cccc(C)c1NC(=O)COC(=O)c1nonc1N | 87.2% | 32.7% (inactive)
CCn1c(=N)n(CC(=O)c2ccco2)c2ccccc21 | 83.4% | 52.9% (active)
C=C(C)Cn1c(CCCNC(=O)C(C)(C)C)nc2ccccc21 | 110% | 14% (inactive)
Cc1cn(C2CC3OCC3O2)c(=O)[nH]c1=O (stereo not given) | 98.4% | 30.5% (inactive)
CC(=O)Nc1ccc(Cc2ccncc2)cc1 | 115% | -40.3% (inactive)
O=C(Nc1ccon1)c1cccc(S(=O)(=O)N2CCCC2)c1 | 102% | -11.9% (inactive)
CCOC(=O)c1sc(NC(=O)CSc2ncn(-c3ccccc3)n2)nc1C | 69.6% | -8% (inactive)
O=C(Nc1ccccc1)N(CCCN1CCOCC1)Cc1cc2cc3c(cc2[nH]c1=O)OCCO3 | 98.3% | -24.2% (inactive)
COCC(=O)n1nc(NCc2ccc(OC)cc2)nc1NCc1ccc(OC)cc1 | 96.2% | -25.2% (inactive)
Cc1ccc(S(=O)(=O)N2CCN(C(=O)N3CCOCC3)C2c2ccc(N(C)C)cc2)cc1 (stereo not given) | 121% | -44.5% (inactive)
COc1cccc2c(=O)cc(C)n(CC(=O)Nc3ccc(C)c(C)c3)c12 | 85.2% | 46.9% (inactive)
O=C(NCc1cccnc1)c1cccc(C(F)(F)F)c1 | 103% | 4.9% (inactive)
COc1ccc(C(=O)Nc2ccc(Cl)c(Cl)c2)c(OC)n1 | 137% | -145% (inactive)
COc1cc(C(=O)OCc2cc3ccccc3[nH]c2=O)cc(OC)c1OC | 102% | -38.9% (inactive)
COc1cc(C)c(Br)cc1S(=O)(=O)N1CCOCC1 | 126% | -68.9% (inactive)
FC(F)Oc1cccc2cccnc12 | 82.3% | 67.2% (active)
Cc1ccc(OCC2Cn3c(nc4c3c(=O)n(C)c(=O)n4C)O2)cc1 (stereo not given) | 120% | -13.1% (inactive)
Cc1cnc(C(=O)Nc2ccccc2-n2cccc2)cn1 | 115% | -157% (inactive)

target: Voltage-gated potassium channel subunit beta-2 (Rattus norvegicus) (UniProt P62483); assay: inhibitors of rat Kvbeta2 reductase activity – biochemical, NADPH fluorescence, primary screen (AID 622;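 active means fluorescence slope higher than the sample average by over 3 SD, cut at about -0.22 in these data, passing the limit was not always enough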;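 further: slope of raw intensity against log time taken from 70 to 1610 s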); conditions: recombinant KvBeta, 4-cyanobenzaldehyde reduction, at 10 µM, stronger effect = higher value
Sequence (P62483 whole entry, looked up): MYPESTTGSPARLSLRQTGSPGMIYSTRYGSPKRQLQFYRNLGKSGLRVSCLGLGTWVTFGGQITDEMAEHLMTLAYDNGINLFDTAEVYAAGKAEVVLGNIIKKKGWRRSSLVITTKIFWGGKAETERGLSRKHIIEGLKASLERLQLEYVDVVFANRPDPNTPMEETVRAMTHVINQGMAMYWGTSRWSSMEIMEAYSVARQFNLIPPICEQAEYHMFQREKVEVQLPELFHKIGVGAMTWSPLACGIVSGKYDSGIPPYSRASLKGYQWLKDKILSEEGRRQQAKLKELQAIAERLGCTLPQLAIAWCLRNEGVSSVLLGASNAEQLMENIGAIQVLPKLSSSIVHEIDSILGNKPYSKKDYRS

Structure (SMILES) | fluorescence slope
Cc1cc(C)nc(SCc2nnc(SCC(=O)Nc3ncc(C)s3)n2Cc2ccco2)n1 | -0.353 (inactive)
COc1cccc(C2C(C(=O)c3cccs3)=C(O)C(=O)N2CCCn2ccnc2)c1OC (stereo not given) | -0.341 (inactive)
COc1cc(C(=O)N(C)c2nnc(-c3cccnc3)s2)cc(OC)c1OC | -0.5 (inactive)
CC(=O)Nc1nnc(SCC(=O)NCC2CCCO2)s1 (stereo not given) | -0.413 (inactive)
O=C(CSc1nc2cc(S(=O)(=O)N3CCOCC3)ccc2o1)NC1CCCc2ccccc21 (stereo not given) | -0.363 (inactive)
O=C(NCCN1CCOCC1)c1ccc(CS(=O)(=O)Cc2ccccc2F)o1 | -0.453 (inactive)
CCOC(=O)c1c(C)oc2ccc(NS(=O)(=O)c3ccc4c5c(cccc35)C(=O)N4)cc12 | -0.223 (inactive)
COC(=O)CCn1nnc(-c2ccc(C)cc2)n1 | -0.341 (inactive)
O=C(Nc1ccc(NC(=O)C2CC2)cn1)c1ccccc1Cl | -0.316 (inactive)
COc1ccc(NC(=O)CC2CCCCC2)cc1OC | -0.356 (inactive)
CC1(C)CC2CC(C)(CN2S(=O)(=O)c2ccc(N)cc2)C1 (stereo not given) | -0.374 (inactive)
COc1cc(C(=O)NCC(=O)OCC(=O)c2ccc[nH]2)cc(OC)c1OC | -0.458 (inactive)
C=CCSc1nnc(-c2ccc(Cl)cc2Cl)o1 | -0.373 (inactive)
COc1cc(CC(=O)Oc2ccc3c(c2)OCO3)cc(OC)c1OC | -0.392 (inactive)
C(=N\n1cnnc1)/c1cccc(OCCOc2ccccc2)c1 | -0.351 (inactive)
CCN(CC)C(c1ccc(C)cc1)c1nnnn1C1CCCCC1 (stereo not given) | -0.399 (inactive)
CCOC(=O)Nc1ccc2c(c1)N(C(=O)CCN1CCOCC1)c1ccccc1S2 | -0.37 (inactive)
Cc1cc(=O)c2n(Cc3ccccc3Cl)nc[n+]2[nH]1 | -0.397 (inactive)
CC12CN3CCN(CC(C3)C1(O)CN1CCCCC1)C2 (stereo not given) | -0.347 (inactive)
Cc1cc(C)n(C(C)n2nc(C)cc2C)n1 | -0.364 (inactive)

Structure (SMILES) | fluorescence slope
COC(=O)CSc1nnc(CSc2nc(C)cc(C)n2)n1Cc1ccco1 | -0.404 (inactive)
Cc1cc(NC(=O)CSc2nc(C3CCCCC3)nc3ccccc23)no1 | -0.378 (inactive)
Cc1cccc(C)c1NC(=O)COC(=O)c1nonc1N | -0.34 (inactive)
CCn1c(=N)n(CC(=O)c2ccco2)c2ccccc21 | -0.391 (inactive)
C=C(C)Cn1c(CCCNC(=O)C(C)(C)C)nc2ccccc21 | -0.397 (inactive)
Cc1cn(C2CC3OCC3O2)c(=O)[nH]c1=O (stereo not given) | -0.399 (inactive)
CC(=O)Nc1ccc(Cc2ccncc2)cc1 | -0.39 (inactive)
O=C(Nc1ccon1)c1cccc(S(=O)(=O)N2CCCC2)c1 | -0.374 (inactive)
CCOC(=O)c1sc(NC(=O)CSc2ncn(-c3ccccc3)n2)nc1C | -0.363 (inactive)
O=C(Nc1ccccc1)N(CCCN1CCOCC1)Cc1cc2cc3c(cc2[nH]c1=O)OCCO3 | -0.412 (inactive)
COCC(=O)n1nc(NCc2ccc(OC)cc2)nc1NCc1ccc(OC)cc1 | -0.377 (inactive)
Cc1ccc(S(=O)(=O)N2CCN(C(=O)N3CCOCC3)C2c2ccc(N(C)C)cc2)cc1 (stereo not given) | -0.419 (inactive)
COc1cccc2c(=O)cc(C)n(CC(=O)Nc3ccc(C)c(C)c3)c12 | -0.364 (inactive)
O=C(NCc1cccnc1)c1cccc(C(F)(F)F)c1 | -0.452 (inactive)
COc1ccc(C(=O)Nc2ccc(Cl)c(Cl)c2)c(OC)n1 | -0.364 (inactive)
COc1cc(C(=O)OCc2cc3ccccc3[nH]c2=O)cc(OC)c1OC | -0.356 (inactive)
COc1cc(C)c(Br)cc1S(=O)(=O)N1CCOCC1 | -0.461 (inactive)
FC(F)Oc1cccc2cccnc12 | -0.345 (inactive)
Cc1ccc(OCC2Cn3c(nc4c3c(=O)n(C)c(=O)n4C)O2)cc1 (stereo not given) | -0.406 (inactive)
Cc1cnc(C(=O)Nc2ccccc2-n2cccc2)cn1 | -0.379 (inactive)
